Where “and” joins values, the source holds several entries; their conditions need not be identical. Equal entries are not always repeated. Where a structure was tested more than once in an assay, its records may differ in their call. Calls of active or inactive are those of the source. A call without a number means that no potency is given here. Unless noted, calls follow the shape of the dose curve; as a rule, active = well fitted curve in the direction sought with a large enough effect in the repeat runs; inconclusive = weak or mixed curves; inactive = no such curve, though single readings can be large; an effect the other way counts as inactive or inconclusive.
Legend:
[1] = qHTS assay to identify small molecule antagonists of the thyroid receptor (TR) signaling pathway - cell viability counter screen (AID 743064); also: nearly all actives have a fitted effect of over 50% in size; also: potency is read from the fitted curve at half-maximal effect
Procedure, shortened: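 In rat pituitary GH3.TRE-Luc reporter cells co-exposed to compound and 1 nM T3 for 23.5 h, cytotoxicity was assessed with CellTiter-Fluor in the same wells, read by fluorescence.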

[2] = qHTS assay to identify small molecule antagonists of the thyroid receptor (TR) signaling pathway (AID 743065); also: nearly all actives have a fitted effect of over 55% in size; also: potency is read from the fitted curve at half-maximal effect; as to activity, negative = inhibition: series mostly up to about 70 µM
Procedure, shortened: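 GH3.TRE-Luc rat pituitary cells carrying two TR response elements driving luciferase were plated for 4 h, given compound plus 1 nM T3 (final), and incubated 23.5 h at 37 C. ONE-Glo luminescence measured reporter inhibition; CellTiter-Fluor fluorescence tracked cytotoxicity.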

[3] = test system: thyroid hormone receptor (rat, GH3 cells); test: qHTS assay to identify small molecule agonists of the thyroid receptor (TR) signaling pathway (AID 743066; calls by dose curve)
[4] = qHTS assay to identify small molecule antagonists of the estrogen receptor alpha (ER-alpha) signaling pathway - cell viability counter screen (AID 743074; calls by dose curve;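 also: HEK293 cells carrying ER-alpha-UAS-bla reporter stimulated with 17beta-estradiol; nearly all actives have a fitted effect of over 45% in size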; also: potency is read from the fitted curve at half-maximal effect)
[5] = qHTS assay to identify small molecule antagonists of the estrogen receptor alpha (ER-alpha) signaling pathway using the BG1 cell line - cell viability counter screen (AID 743081);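 also: compound given together with 17beta-estradiol as the ER stimulus; nearly all actives have a fitted effect of over 45% in size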; also: potency is read from the fitted curve at half-maximal effect; as to activity change, negative = cytotoxicity: series mostly up to about 70 µM
[6] = molecular target: Aromatase (Homo sapiens) (UniProt P11511); test: qHTS assay to identify aromatase inhibitors (AID 743083); also: nearly all actives have a fitted effect of over 55% in size; also: potency is read from the fitted curve at half-maximal effect; as to activity, negative = inhibition: series mostly up to about 70 µM
[7] = qHTS assay to identify aromatase inhibitors - cell viability counter screen (AID 743084);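 also: cells stimulated with testosterone during compound exposure; nearly all actives have a fitted effect of over 55% in size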; also: potency is read from the fitted curve at half-maximal effect
[8] = molecular target: Aryl hydrocarbon receptor (Homo sapiens) (UniProt P35869); test: qHTS assay to identify small molecule that activate the aryl hydrocarbon receptor (AhR) signaling pathway (AID 743085); also: nearly all actives have a fitted effect of over 15% in size; also: potency is read from the fitted curve at half-maximal effect;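 as to activation: HG2L7.5c1 human HepG2 liver cells with stably integrated DRE-driven firefly reporter; series mostly up to about 70 µM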
Procedure, shortened: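 AhR agonist activity is inferred from enhanced light output of a DRE-controlled firefly luciferase reporter in HepG2 cells, measured with ONE-Glo following 24 h treatment at 37C.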

[9] = qHTS assay to identify small molecule that activate the aryl hydrocarbon receptor (AhR) signaling pathway - cell viability counter screen (AID 743086);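 also: HepG2 liver cells carrying the AhR DRE luciferase reporter; series mostly up to about 70 µM; nearly all actives have a fitted effect of over 45% in size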
Procedure, shortened: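 HepG2-AhR-luc (HG2L7.5c1) cells, 4000/well, were preincubated 5 h at 37C, exposed to compound in qHTS format for 24 hr at 37C, then given CellTiter-Fluor for 30 min; viability was read as fluorescence in the reporter wells.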

[10] = molecular target: Peroxisome proliferator-activated receptor gamma (Homo sapiens) (UniProt P37231); test: qHTS assay to identify small molecule agonists of the peroxisome proliferator-activated receptor gamma (PPARg) signaling pathway (AID 743094; active = well fitted activation curve with a large enough effect in the signal ratio in the repeat runs, not every such curve was filed as active; inconclusive = weak or mixed curves, or effect the other way; inactive = no such curve, though single readings can be large or run the other way; the % refers to the signal ratio)
Procedure, shortened: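 Agonist activity was taken from a beta-lactamase reporter (FRET substrate, 1 h at room temperature) in HEK293H cells carrying a PPARg UAS-bla construct. Compounds in DMSO were incubated 17 h at 37C after a 5 h cell pre-incubation.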

[11] = qHTS assay to identify small molecule antagonists of the peroxisome proliferator-activated receptor gamma (PPARg) signaling pathway - cell viability counter screen (AID 743194); also: nearly all actives have a fitted effect of over 55% in size; also: potency is read from the fitted curve at half-maximal effect
Procedure, shortened: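 PPARg-UAS-bla HEK293H cells were plated, rested 5 h at 37 C, then treated with compounds plus rosiglitazone (50 nM final) for 17 h at 37 C; viability was then read by CellTiter-Glo luminescence after 30 min at room temperature.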

[12] = qHTS assay for small molecule agonists of the antioxidant response element (ARE) signaling pathway (AID 743202; active = well fitted activation curve with a large enough effect in the signal ratio in the repeat runs, not every such curve was filed as active; inconclusive = weak or mixed curves, or effect the other way; inactive = no such curve, though single readings can be large or run the other way; the % refers to the signal ratio; also: potency is read from the fitted curve at half-maximal effect)
Procedure, shortened: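 Following a 16 h, 37 C exposure of reporter HepG2 cells (ARE-driven beta-lactamase, 2,000 cells/well) to compounds, FRET substrate was applied for 2 h at room temperature and fluorescence intensity recorded.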

[13] = qHTS assay for small molecule activators of the heat shock response signaling pathway - cell viability counter screen (AID 743209); also: nearly all actives have a fitted effect of over 50% in size; also: potency is read from the fitted curve at half-maximal effect
Procedure, shortened: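 Cytotoxicity counter screen run in the same wells as the heat-shock bla reporter assay: HeLa HSE-bla cells, 5 h compound exposure at 37 C, viability read by CellTiter-Glo luminescence.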

[14] = molecular target: Estrogen receptor (Homo sapiens) (UniProt P03372); test: qHTS assay to identify small molecule antagonists of the estrogen receptor alpha (ER-alpha) signaling pathway (AID 743069; active = well fitted curve in the direction sought with a large enough effect in the signal ratio in the repeat runs, not every such curve was filed as active; inconclusive = weak or mixed curves, or effect the other way; inactive = no such curve, though single readings can be large or run the other way; the % refers to the signal ratio; also: potency is read from the fitted curve at half-maximal effect)
Procedure, shortened: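 A 17beta-estradiol challenge was applied right after compound transfer to ER-alpha-UAS-bla HEK293 cells previously kept in charcoal-stripped serum. Plates stood 18 hr at 37C and 5% CO2; fluorescence was read following 2 hr FRET substrate loading at room temperature.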

[15] = molecular target: Estrogen receptor (Homo sapiens) (UniProt P03372); test: qHTS assay to identify small molecule agonists of the estrogen receptor alpha (ER-alpha) signaling pathway (AID 743075; calls by dose curve;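 also: HEK293 GripTite cells with ER-alpha and UAS-driven beta-lactamase reporter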; also: potency is read from the fitted curve at half-maximal effect)
[16] = molecular target: Estrogen receptor (Homo sapiens) (UniProt P03372); test: qHTS assay to identify small molecule agonists of the estrogen receptor alpha (ER-alpha) signaling pathway using the BG1 cell line (AID 743079); also: nearly all actives have a fitted effect of over 20% in size; also: potency is read from the fitted curve at half-maximal effect
[17] = qHTS assay for small molecule agonists of the antioxidant response element (ARE) signaling pathway - cell viability counter screen (AID 743203; calls by dose curve; also: nearly all actives have a fitted effect of over 55% in size; also: potency is read from the fitted curve at half-maximal effect)
Procedure, shortened: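 Viability counter screen: CellTiter-Glo luminescence, read after 30 min at room temperature, in ARE-bla HepG2 wells. Compound exposure lasted 16 h at 37C/5% CO2, following a 5 h pre-incubation of the cells after plating.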

[18] = qHTS assay for small molecule activators of the heat shock response signaling pathway (AID 743210; active = well fitted activation curve with a large enough effect in the signal ratio in the repeat runs, with a control signal flat, not every such curve was filed as active; inconclusive = weak or mixed curves; the % refers to the signal ratio; also: series mostly up to about 63 µM)
Procedure, shortened: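 Heat shock element–beta-lactamase HeLa reporter cells; qHTS with compounds for 5 h at 37 C; detection by FRET substrate fluorescence after 2.5 h at RT.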

[19] = molecular target: Peroxisome proliferator-activated receptor gamma (Homo sapiens) (UniProt P37231); test: qHTS assay to identify small molecule antagonists of the peroxisome proliferator-activated receptor gamma (PPARg) signaling pathway (AID 743191; calls by dose curve; also: nearly all actives have a fitted effect of over 30% in size; also: potency is read from the fitted curve at half-maximal effect; as to ratio activity, negative = inhibition: series mostly up to about 63 µM)
Procedure, shortened: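 GeneBLAzer PPARg UAS-bla HEK293H cells carrying a UAS-driven beta-lactamase reporter were plated at 3000 cells/well, preincubated 5 h at 37C, then given compound for 17 h at 37C; LiveBLAzer B/G FRET substrate was read after 1 h at room temperature.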

[20] = qHTS assay to identify small molecule antagonists of the estrogen receptor alpha (ER-alpha) signaling pathway using the BG1 cell line (AID 743080; calls by dose curve;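 also: BG1 cells stimulated with 17beta-estradiol alongside compound; series mostly up to about 70 µM; nearly all actives have a fitted effect of over 25% in size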)
Procedure, shortened: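 Luciferase inhibition measured with ONE-Glo after 30 min at RT in BG1Luc4E2 cells given test compounds and 17beta-estradiol for 21.5 h at 37 C; CellTiter-Fluor viability read in the same wells beforehand.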

Aromatase (Homo sapiens), sequence (P11511 whole entry, looked up): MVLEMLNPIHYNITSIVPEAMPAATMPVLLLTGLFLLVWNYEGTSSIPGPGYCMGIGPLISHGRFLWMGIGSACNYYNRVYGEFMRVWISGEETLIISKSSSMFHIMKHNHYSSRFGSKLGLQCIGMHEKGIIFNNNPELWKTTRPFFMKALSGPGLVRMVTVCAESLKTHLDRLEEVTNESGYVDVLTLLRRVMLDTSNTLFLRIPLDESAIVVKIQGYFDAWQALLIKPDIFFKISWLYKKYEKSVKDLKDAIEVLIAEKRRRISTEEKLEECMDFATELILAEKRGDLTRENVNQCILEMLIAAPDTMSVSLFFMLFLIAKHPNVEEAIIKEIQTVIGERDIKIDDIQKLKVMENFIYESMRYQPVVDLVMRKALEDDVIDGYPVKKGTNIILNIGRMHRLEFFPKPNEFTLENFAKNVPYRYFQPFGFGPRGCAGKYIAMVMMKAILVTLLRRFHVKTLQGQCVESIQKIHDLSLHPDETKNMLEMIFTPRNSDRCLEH
Aryl hydrocarbon receptor (Homo sapiens), sequence (P35869 whole entry, looked up): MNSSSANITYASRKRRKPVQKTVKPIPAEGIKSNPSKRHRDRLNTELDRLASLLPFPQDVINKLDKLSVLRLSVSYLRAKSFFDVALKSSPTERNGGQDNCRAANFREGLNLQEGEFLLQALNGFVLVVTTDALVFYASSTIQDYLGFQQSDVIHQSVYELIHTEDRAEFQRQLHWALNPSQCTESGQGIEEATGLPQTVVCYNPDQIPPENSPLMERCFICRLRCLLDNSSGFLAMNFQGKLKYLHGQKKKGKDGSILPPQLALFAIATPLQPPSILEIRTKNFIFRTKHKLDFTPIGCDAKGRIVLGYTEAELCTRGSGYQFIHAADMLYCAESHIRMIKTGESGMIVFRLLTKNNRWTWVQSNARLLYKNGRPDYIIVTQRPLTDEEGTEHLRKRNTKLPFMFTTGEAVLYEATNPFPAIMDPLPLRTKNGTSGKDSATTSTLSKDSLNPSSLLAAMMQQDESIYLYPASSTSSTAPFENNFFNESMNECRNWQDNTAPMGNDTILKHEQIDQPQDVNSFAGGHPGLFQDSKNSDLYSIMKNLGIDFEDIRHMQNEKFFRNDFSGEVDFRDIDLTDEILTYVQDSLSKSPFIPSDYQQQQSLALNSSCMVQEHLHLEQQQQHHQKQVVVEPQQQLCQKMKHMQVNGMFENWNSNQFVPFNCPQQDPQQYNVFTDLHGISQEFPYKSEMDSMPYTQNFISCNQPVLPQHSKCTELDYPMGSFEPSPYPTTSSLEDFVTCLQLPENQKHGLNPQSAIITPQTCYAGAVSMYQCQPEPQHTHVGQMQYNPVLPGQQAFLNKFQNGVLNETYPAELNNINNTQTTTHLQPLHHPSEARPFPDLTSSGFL
Peroxisome proliferator-activated receptor gamma (Homo sapiens), sequence (P37231 whole entry, looked up): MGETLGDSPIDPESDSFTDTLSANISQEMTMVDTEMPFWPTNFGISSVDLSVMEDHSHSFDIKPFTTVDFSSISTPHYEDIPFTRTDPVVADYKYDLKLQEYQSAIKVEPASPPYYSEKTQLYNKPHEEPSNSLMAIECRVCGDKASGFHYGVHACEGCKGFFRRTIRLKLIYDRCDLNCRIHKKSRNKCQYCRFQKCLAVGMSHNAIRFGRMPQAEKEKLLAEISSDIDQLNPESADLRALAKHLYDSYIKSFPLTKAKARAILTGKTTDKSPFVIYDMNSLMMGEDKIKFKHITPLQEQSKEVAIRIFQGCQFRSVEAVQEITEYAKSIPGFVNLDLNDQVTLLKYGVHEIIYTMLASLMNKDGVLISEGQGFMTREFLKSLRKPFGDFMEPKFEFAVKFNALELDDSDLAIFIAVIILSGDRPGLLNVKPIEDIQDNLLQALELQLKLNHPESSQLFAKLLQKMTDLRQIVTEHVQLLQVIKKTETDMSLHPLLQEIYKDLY
Estrogen receptor (Homo sapiens), sequence (P03372 whole entry, looked up): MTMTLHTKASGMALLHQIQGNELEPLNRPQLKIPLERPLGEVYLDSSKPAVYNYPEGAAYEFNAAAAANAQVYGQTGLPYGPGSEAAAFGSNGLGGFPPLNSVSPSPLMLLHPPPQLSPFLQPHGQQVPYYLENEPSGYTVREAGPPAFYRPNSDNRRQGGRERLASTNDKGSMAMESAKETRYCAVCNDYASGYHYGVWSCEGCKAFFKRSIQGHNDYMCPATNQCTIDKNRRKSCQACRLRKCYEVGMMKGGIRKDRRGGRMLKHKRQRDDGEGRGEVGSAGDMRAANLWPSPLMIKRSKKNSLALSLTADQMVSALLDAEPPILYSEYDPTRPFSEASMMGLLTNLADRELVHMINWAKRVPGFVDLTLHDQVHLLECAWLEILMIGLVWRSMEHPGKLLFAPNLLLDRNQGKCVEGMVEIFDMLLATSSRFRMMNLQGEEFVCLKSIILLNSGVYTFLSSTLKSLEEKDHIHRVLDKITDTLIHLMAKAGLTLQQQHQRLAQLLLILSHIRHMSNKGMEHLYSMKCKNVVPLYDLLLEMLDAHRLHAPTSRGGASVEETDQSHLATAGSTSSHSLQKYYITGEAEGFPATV

CC1=CC(=O)c2ccccc2C1=O
Potency [1]: 13.7 µM (active)
Potency [2]: 21.1 µM (active) and 13.7 µM (active)
Potency [3]: inactive
Potency [4]: inactive
Potency [5]: inactive
Potency [6]: inactive and 19.3 µM (active)
Potency [7]: inactive and 24.3 µM (active)
Potency [8]: 6.68 µM (active) and 24.3 µM (active)
Potency [9]: inactive
Potency [10]: inactive
Potency [11]: 11 µM (active) and 26.6 µM (active)
Potency [12]: 9.44 µM (active)
Potency [13]: 15.5 µM (active) and 2.66 µM (active)

CCCCOCCOC(=O)c1ccccc1C(=O)OCCOCCCC
Potency [1]: inactive
Potency [2]: 30 µM (active)
Potency [3]: inactive
Potency [14]: inactive
Potency [4]: inactive
Potency [15]: inactive
Potency [16]: inactive
Potency [5]: inactive
Potency [6]: inactive
Potency [7]: inactive
Potency [9]: inactive
Potency [10]: inactive
Potency [11]: inactive
Potency [12]: inactive
Potency [13]: inactive

COc1nc(C)nc(Cl)c1NC1=NCCN1
Potency [1]: inactive
Potency [2]: inactive
Potency [3]: inactive
Potency [14]: inactive
Potency [4]: inactive
Potency [15]: inactive
Potency [16]: inactive
Potency [6]: inactive
Potency [7]: inactive
Potency [9]: inactive
Potency [10]: inactive
Potency [11]: inactive
Potency [12]: inactive
Potency [17]: inactive
Potency [18]: inactive

O=C(Nc1ccccc1SSc1ccccc1NC(=O)c1ccccc1)c1ccccc1
Potency [1]: 68.6 µM (active)
Potency [2]: 21.8 µM (active) and 48.6 µM (active)
Potency [3]: inactive
Potency [14]: inactive
Potency [16]: 27.4 µM (active) and 54.5 µM (active)
Potency [5]: inactive
Potency [6]: 13.8 µM (active) and 27.3 µM (active)
Potency [7]: 15.4 µM (active) and 48.6 µM (active)
Potency [8]: 30.8 µM (active) and 34.4 µM (active)
Potency [9]: inactive
Potency [11]: inactive
Potency [17]: inactive

c1ccc2n[nH]nc2c1
Potency [1]: inactive
Potency [2]: inactive
Potency [3]: inactive
Potency [4]: inactive
Potency [5]: inactive
Potency [6]: inactive
Potency [7]: inactive
Potency [8]: inactive
Potency [9]: inactive
Potency [10]: inactive
Potency [19]: inactive
Potency [11]: inactive
Potency [12]: inactive
Potency [17]: inactive
Potency [13]: inactive
Potency [18]: inactive

Oc1ccc(Cl)cc1Cc1cc(Cl)ccc1O
Potency [1]: 18.8 µM (active) and 15.6 µM (active) and 27.3 µM (active)
Potency [2]: 7.5 µM (active) and 3.12 µM (active) and 5.45 µM (active)
Potency [3]: inactive
Potency [14]: inactive
Potency [4]: 49.9 µM (active) and 38.9 µM (active)
Potency [15]: inactive
Potency [5]: inactive
Potency [6]: 29.8 µM (active) and 30.6 µM (active)
Potency [8]: inactive
Potency [9]: inactive
Potency [10]: inactive
Potency [19]: 9.95 µM (active) and 26.6 µM (active)
Potency [11]: 11.2 µM (active) and 3.89 µM (active) and 16.8 µM (active)
Potency [13]: 22.3 µM (active) and inactive

NC(Cc1ccc(Cl)cc1)C(=O)O (configuration not stated)
Potency [1]: inactive
Potency [2]: inactive
Potency [3]: inactive
Potency [4]: inactive
Potency [5]: inactive
Potency [6]: inactive
Potency [7]: inactive
Potency [8]: inactive
Potency [9]: inactive
Potency [10]: inactive
ratio activity, negative = inhibition [19]: -10.6% [at 0.55 µM] (inactive)
activity change, negative = cytotoxicity [11]: 2.82% [at 0.55 µM] (inactive)
activation [18]: 1.36% [at 0.55 µM] (inactive)

O=C1Nc2ccccc2C1(c1ccc(O)cc1)c1ccc(O)cc1
Potency [1]: 54.5 µM (active)
Potency [2]: 54.5 µM (active)
Potency [3]: inactive
Potency [14]: 49 µM [inconclusive] (active)
Potency [4]: inactive
Potency [15]: inactive
Potency [5]: 0.969 µM (active)
Potency [6]: inactive
Potency [8]: inactive
Potency [11]: inactive
Potency [17]: inactive
Potency [13]: inactive
Potency [18]: inactive

CCN1CCCC1CNC(=O)c1cc(S(=O)(=O)CC)c(N)cc1OC (configuration not stated)
Potency [1]: inactive
Potency [2]: inactive
Potency [3]: inactive
Potency [14]: inactive
Potency [15]: inactive
Potency [16]: inactive
Potency [20]: inactive
Potency [6]: inactive
Potency [7]: inactive
Potency [8]: inactive
Potency [9]: inactive
Potency [10]: inactive
Potency [19]: inactive
Potency [11]: inactive
Potency [12]: inactive
Potency [13]: inactive
Potency [18]: inactive

Cc1ccnc2c1NC(=O)c1cccnc1N2C1CC1
Potency [1]: inactive
Potency [2]: inactive
Potency [3]: inactive
Potency [4]: inactive
Potency [5]: inactive
Potency [6]: inactive
Potency [7]: inactive
Potency [8]: inactive
Potency [9]: inactive
Potency [10]: inactive
Potency [11]: inactive
Potency [12]: inactive
Potency [17]: inactive
Potency [13]: inactive
Potency [18]: inactive

CN1C(=O)c2ccc([N+](=O)[O-])cc2C1=O
Potency [1]: inactive
Potency [2]: inactive
Potency [3]: inactive
Potency [14]: inactive
Potency [15]: inactive
Potency [16]: inactive
Potency [5]: inactive
Potency [6]: inactive
Potency [7]: inactive
Potency [8]: inactive
Potency [9]: inactive
Potency [10]: inactive
Potency [11]: inactive
Potency [13]: inactive
Potency [18]: inactive

CCCCCCCCCCCCc1ccccc1O
Potency [1]: 13.7 µM (active)
Potency [2]: 13.7 µM (active)
Potency [3]: inactive
Potency [4]: 48.3 µM (active) and 49 µM (active)
Potency [15]: 13.6 µM [inconclusive] (active) and 3.89 µM [inconclusive] (active)
Potency [16]: 956 nM (active) and 1.93 µM (active)
Potency [5]: 67.7 µM (active)
Potency [6]: 30.2 µM (active) and 27.3 µM (active)
Potency [7]: 30.2 µM (active) and 54.5 µM (active)
Potency [8]: inactive
Potency [9]: inactive
Potency [11]: 48.3 µM (active) and 17.4 µM (active)
Potency [17]: 60.3 µM (active) and 43.3 µM (active)
Potency [13]: 17.2 µM (active) and 24.5 µM (active)
